# Measurements taken from PubChem BioAssay AID602364 (National Center for Advancing Translational Sciences (NCATS), 2012).
# Results filed as inconclusive are left out. Unmarked numbers belong to inactive results. The source made the active and inactive calls. The call rests on the fitted dose curve; in most records, active means well fitted inhibition curve with a large enough effect; inconclusive means small, poorly fitted or top-dose-only effect; inactive means flat fitted curve, though single readings scatter.
# Biological target: Luciferin 4-monooxygenase (Photinus pyralis) (UniProt P08659)
# Assay: FLuc inhibitory activity for the follow-up compounds in a biochemical assay with 1mM ATP
# Conditions: purified P. pyralis luciferase, luminescence; series mostly up to 57.5 µM; activity change, negative = inhibition: at the top concentration
# Description: NCGC Assay Overview: Firefly (Photinus pyralis) luciferase is one of the most commonly used transcriptional reporters. It is considered one of the more dynamically responsive reporters - that is, responsive to changes in reporter transcription - as it requires no post-translational modifications and is enzymatically active directly after protein synthesis (Wood, 1998). With no endogenous expression in mammalian cells and without the requirement of external excitation, it offers very little background signal, thus generally providing excellent signal to background for most assays. Previous profiling work to determine the prevalence of compounds that affect FLuc enzymatic activity (PubChem AID 411) identified that ~3% of the MLSMR library (then at ~72K) inhibited FLuc. […] Of the compounds identified in this profile that inhibited FLuc, 151 compounds were selected for further analysis, in an effort to better understand their mode of inhibiting FLuc. The assay described here was to determine the activity of the compounds in a FLuc assay that contained a KM concentration of D-luciferin and a high concentration (1mM) of ATP.
# NCGC Assay Protocol Summary: Reagents: 50mM Tris acetate, pH 7.5; 10mM Mg acetate; 10uM D-luciferin (Sigma #L9504); 1mM ATP; 0.01% Tween-20; 0.05% BSA; 10nM P. pyralis luciferase (Sigma #L9506) Control compounds used were two known firefly luciferase inhibitors (3-(5-(3-chlorophenyl)-1,2,4-oxadiazol-3-yl)benzoic acid and 5-(2-fluorophenyl)-3-phenyl-1,2,4-oxadiazole), and DMSO. Three microliters containing firefly luciferase substrates in buffer (final concentrations: 50mM Tris acetate, pH 7.5, 10mM Mg acetate, 0.01% Tween-20, 0.05% BSA, 10uM D-luciferin, 1mM ATP) are dispensed into each well of a Greiner white, solid-bottom 1536-well format plate using a flying reagent dispenser (FRD). These assay plates were then treated with 23nL of compound or DMSO using a Kalypsys pin tool, which allows for delivery of a 12-point intraplate titration of each compound to the assay plate (quantitative HTS), with a final compound concentrations ranging from approximately ~60uM to 0.3nM. One microliter of firefly luciferase in […] Tris-acetate buffer was then delivered by FRD to each well for a final enzyme concentration of 10nM. Luciferase activity was then measured using a ViewLux CCD imager (PerkinElmer), with an average exposure time of 2-30 seconds (2X binning, medium/high gain).
# Luciferin 4-monooxygenase (Photinus pyralis), sequence (P08659 whole entry, looked up): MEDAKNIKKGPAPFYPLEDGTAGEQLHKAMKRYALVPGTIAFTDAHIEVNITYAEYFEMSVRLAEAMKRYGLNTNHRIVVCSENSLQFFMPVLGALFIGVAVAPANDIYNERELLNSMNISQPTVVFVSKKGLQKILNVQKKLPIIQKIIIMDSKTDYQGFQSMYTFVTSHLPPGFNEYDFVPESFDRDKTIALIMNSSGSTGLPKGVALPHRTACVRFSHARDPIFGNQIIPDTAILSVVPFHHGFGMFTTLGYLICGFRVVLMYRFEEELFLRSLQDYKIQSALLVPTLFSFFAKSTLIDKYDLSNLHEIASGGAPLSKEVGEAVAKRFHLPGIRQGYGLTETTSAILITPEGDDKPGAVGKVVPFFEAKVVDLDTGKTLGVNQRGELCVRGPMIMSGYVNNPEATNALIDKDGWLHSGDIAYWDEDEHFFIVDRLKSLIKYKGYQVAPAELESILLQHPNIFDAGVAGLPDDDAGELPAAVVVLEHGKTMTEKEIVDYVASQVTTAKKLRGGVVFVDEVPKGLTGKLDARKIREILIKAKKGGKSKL
Structure (SMILES),Potency,"activity change, negative = inhibition [%]"
CCOc1ccc(C(=O)Nc2ccccc2C(=O)O)cc1,1830 nM (active),
CCOc1ccc2nc(NC(=O)c3ccccc3)sc2c1,91.9 nM (active),
O=C(O)c1ccc(NC(=O)c2cccc(C(=O)Nc3ccc(C(=O)O)cc3)c2)cc1,,0.635
O=C(Nc1c(Cl)cc(Cl)cc1-c1nc2ccccc2s1)c1ccc(Br)o1,,-1.44
COc1ccccc1C(=O)Nc1ccc(C(=O)Nc2ccccc2C(=O)O)cc1,,-4.84
Cc1ccc(C(=O)Nc2ccc(C(=O)O)cc2)cc1S(=O)(=O)Nc1ccccc1,,3.68
COc1ccc(C(=O)Nc2nc3ccc(OC)cc3s2)cc1,5800 nM (active),
COc1ccc2nc(NC(=O)CCc3ccc(OC)c(OC)c3)sc2c1,,5.86
COc1c(C)cccc1C(=O)Nc1ccc(-c2nc3ccccc3s2)c(Cl)c1,,6.89
O=C(COC(=O)c1ccccc1[N+](=O)[O-])c1ccc2c(c1)OCO2,4.6 nM (active),
CC(C)Oc1ccc(C(=O)Nc2ccc(-c3nc4ccccc4s3)cc2)cc1,,-9.43
O=C(Nc1ccc(-c2nc3ccccc3s2)cc1)C1=COCCO1,18.3 nM (active),
CCOc1ccc2nc(NC(=O)c3cccnc3)sc2c1,2060 nM (active),
CCCC(=O)Nc1nc2ccc(OCC)cc2s1,3260 nM (active),
O=C(O)c1cccc(NC(=O)c2cccc(S(=O)(=O)N3CCc4ccccc4C3)c2)c1,18300 nM (active),
Cc1ccc(C(=O)O/N=C(\N)c2ccccn2)c(Cl)c1,4.6 nM (active),
CN(C)c1cccc(C(=O)Nc2ccc(-c3nc4ccccc4s3)cc2)c1,819 nM (active),
COc1ccc(-c2cccc(C(=O)Nc3cccc(C(=O)O)c3)c2)cc1,5800 nM (active),
CC(C)(C)NC(=O)c1ccccc1-c1nc2ccccc2s1,,-11.8
O=C(Nc1ccccc1C(=O)O)c1ccc(Cl)c(S(=O)(=O)N2CCOCC2)c1,10300 nM (active),

Structure (SMILES),Potency,"activity change, negative = inhibition [%]"
O=C(O)c1ccc(NC(=O)c2cc(S(=O)(=O)N3CCCCC3)c(Cl)cc2Cl)cc1,,4.47
O=C(O)c1cccc(NC(=O)c2ccc(Cl)c(S(=O)(=O)N3CCCCCC3)c2)c1,366 nM (active),
O=C(Nc1ccccc1C(=O)O)c1cccc(S(=O)(=O)Nc2ccc(Br)cc2)c1,,-5.72
COc1ccc(C(=O)Nc2ccccc2C(=O)Nc2ccccc2C(=O)O)cc1,4610 nM (active),
O=C(O)c1cccc(NC(=O)c2ccc(S(=O)(=O)c3ccccc3)cc2)c1,11600 nM (active),
O=C(Nc1cccc(-c2nc3ccccc3s2)c1)C1=COCCO1,25900 nM (active),
CCOC(=O)N1CCN(CC(=O)Nc2nc3ccc(OC)cc3s2)CC1,,-4.98
O=C(Nc1ccccc1C(=O)O)c1cc(S(=O)(=O)Nc2cccc(F)c2)ccc1Cl,,-5.57
O=C(O)c1cccc(NC(=O)c2ccc(COc3ccc(Cl)cc3)cc2)c1,3660 nM (active),
CC(C)C(=O)Nc1cccc(C(=O)Nc2ccccc2C(=O)O)c1,11600 nM (active),
O=C(Nc1ccccc1C(=O)O)c1ccc(NC(=O)C2CCCO2)cc1 (stereo not given),20600 nM (active),
Oc1ccc(-c2nc3ccccc3s2)c(O)c1,2590 nM (active),
O=C(O)c1ccc(NC(=O)c2ccccc2NC(=O)c2ccccc2Cl)cc1,,-2.01
CC(C)c1ccc(-c2nc3ccccc3s2)cc1,41.1 nM (active),
Cc1ccc(C(=O)Nc2cccc(C(=O)O)c2)cc1S(=O)(=O)N1CCOCC1,3260 nM (active),
O=C(Nc1ccccc1-c1nc2ccccc2s1)c1ccc(Br)o1,,-1.11
O=C(O)c1cccc(NC(=O)c2cccc(S(=O)(=O)N3CCc4ccccc43)c2)c1,18300 nM (active),
Nc1ccc(-c2nc3ccc(C(=O)O)cc3s2)cc1,65.1 nM (active),
Cc1c(C)c2ccc(OCC(=O)Nc3ccccn3)c(C)c2oc1=O,8.2 nM (active),
COc1ccc(C(=O)Nc2ccccc2C(=O)N/N=C/c2ccc(O)c(OC)c2)cc1,14.6 nM (active),
